The results in this text go back to PubChem BioAssay (NCI).

A short description of experiment [1]: NCI Yeast Anticancer Drug Screen. Data for the rad50 strain (AID 155).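 Note: 0% = growth of vehicle-only cultures of the same strain.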 As to conditions: S. cerevisiae rad50 strain growth inhibition, hits give high values; at 50.0 µM unless noted. In outline:
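Genetically altered yeast (DNA repair pathway); compound treatment; growth inhibition vs vehicle ctrl.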

The nature of experiment [2]: NCI Yeast Anticancer Drug Screen. Data for the mec2-1 strain (AID 157). As to conditions: S. cerevisiae mec2-1 strain, hits give high values; at 50.0 µM unless noted. In outline: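 Each compound was tested on mec2-1 yeast, a strain altered in DNA damage repair or cell cycle control. Growth inhibition is reported relative to vehicle.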
The nature of experiment [3]: NCI Yeast Anticancer Drug Screen. Data for the sgs1 mgt1 strain (AID 161).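 Note: 0% = growth of cultures given vehicle only.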 To be noted: S. cerevisiae sgs1 mgt1 strain, hits give high values; at 50.0 µM unless noted. In outline: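 Read-out: growth inhibition vs vehicle controls. Cells: mutant yeast strain deficient in DNA damage repair.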
Experiment [4] can be described thus: NCI Yeast Anticancer Drug Screen. Data for the cln2 rad14 strain (AID 165).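 Note: 0% = growth equal to vehicle treated cultures.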 As to conditions: S. cerevisiae cln2 rad14 strain, hits give high values; at 50.0 µM unless noted. In outline: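 Test compounds were added to cln2 rad14 yeast cultures; inhibition of growth was then determined by comparison with vehicle treatment.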
Experiment [5] is described as follows: NCI Yeast Anticancer Drug Screen. Data for the bub3 strain (AID 167). To be noted: S. cerevisiae bub3 mutant strain, hits give high values; at 50.0 µM unless noted. In outline: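 Yeast carrying a defined mutation is treated with each compound, and growth is compared with that of vehicle-exposed cells to give inhibition.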
A short description of experiment [6]: NCI Yeast Anticancer Drug Screen. Data for the mlh1 rad18 strain (AID 175). To be noted: S. cerevisiae mlh1 rad18 strain growth inhibition, hits give high values; at 50.0 µM unless noted. In outline:
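Inhibition values reflect reduced growth of mutant yeast versus vehicle-treated controls following compound exposure; the mutations affect DNA damage repair.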

Several values for one entry are separate records, joined by “and”; a condition that tells them apart may be missing. Identical values can stand only once. About 79,000 compounds went through this panel and 15% of them were active in at least one assay; those are over-represented in the sample as a whole. Unmarked numbers belong to inactive results. Activity calls are given as the source filed them. Cut-off read from the data, not from the text of the source: active = growth inhibition above about 70%; inactive = the rest.

Consider `CS/C(C)=N/OC(=O)NCCCCNc1ccc(N=[N+]=[N-])cc1`, for which the growth inhibition in experiment [1] was 13.9%; in experiment [2] it was -4.15%; in experiment [3], 5.4%; in experiment [4] it was 36.7%; in experiment [5], 4.5%; in experiment [6], 0.6%.
Consider `CCOC(=O)c1c(-c2ccccc2)csc1NS(=O)(=O)c1ccc(C)cc1`, for which the growth inhibition is 81.8% (active) in experiment [1]; 78.2% (active) in experiment [2]; 87% (active) in experiment [3]; 82.3% (active) in experiment [4]; 81.8% (active) in experiment [5]; 90.6% (active) in experiment [6].
`CCOC(=O)/C(Cc1ccc2ccccc2n1)=N/O`: the growth inhibition was -6.35% in experiment [1]; -26.2% in experiment [2]; 0.9% in experiment [3]; -16.8% in experiment [4]; 13.7% in experiment [5]; 6.25% in experiment [6].
As for `COC1CCC(OS(C)(=O)=O)C(C)O1` (stereo not given), the growth inhibition in experiment [1] was 16.8%; in experiment [2] it was -45.9%; in experiment [3] it was 4.6%; in experiment [4], -2.15%; in experiment [5], -38.7%; in experiment [6] it was 9.85%.
As to `CC(C)C1CO[C@]2(C)CCC(=O)N12` (stereo not given in full), the growth inhibition in experiment [1] was 4.6%; in experiment [2] it was 11.9%; in experiment [3], -2.6%; in experiment [4], 13.8%; in experiment [5], 6.3%; in experiment [6], 9.95%.
With `CCCCOC(=O)c1ccccc1C(=O)Nc1ccccc1`, the growth inhibition in experiment [1] was 7.6%; in experiment [2], 12.6%; in experiment [3], 2%; in experiment [4] it was 2.1%; in experiment [5] it was 4.4%; in experiment [6], -19.7%.
On to `O=S1(=O)C2C=CC1C(Br)C(Br)CC2` (stereo not given), for which the growth inhibition in experiment [1] is -9.4%; in experiment [2] it was 13.9%; in experiment [3] it was 26.8%; in experiment [4], 12%; in experiment [5], -0.15%; in experiment [6], 20.4%.
`CS(=O)(=O)Nc1c(-c2ccccc2)oc2ccccc2c1=O`: the growth inhibition is -12.1% in experiment [1]; -0.8% in experiment [2]; -6.5% in experiment [3]; -33.6% in experiment [4]; 11.3% in experiment [5]; -3.85% in experiment [6].
`Nc1ccccc1[N+](=O)[O-]`: the growth inhibition in experiment [1] was -14.4%; in experiment [2] it was -3.45%; in experiment [3], -14.7%; in experiment [4], -15.7%; in experiment [5], 1.5%; in experiment [6], -1.55%.
For the compound `CSc1nc(N)c2cnn(Cc3ccccc3)c2n1`, the growth inhibition was 28.4% in experiment [1]; 12.5% in experiment [2]; 34% in experiment [3]; 8.95% in experiment [4]; 31.4% in experiment [5]; 31.4% in experiment [6].
As to `CS1(C)=Nc2c([N+](=O)[O-])cc([N+](=O)[O-])cc2S(=O)(=O)N=1`, the growth inhibition was -9.9% in experiment [1]; -12.1% in experiment [2]; -1.3% in experiment [3]; -15.9% in experiment [4]; -5% in experiment [5]; 6.55% in experiment [6].
Regarding `Cc1c(CCN2CCOCC2)c(N2CCOCC2)n2c(nc3ccccc32)c1C#N`, the growth inhibition in experiment [1] was -14.7%; in experiment [2], -11.9%; in experiment [3] it was -9.2%; in experiment [4], 1%; in experiment [5], -16.3%; in experiment [6], -15%.
For `O=C1OC(C(O)C(O)CO)C(O)C1O` (stereo not given), the growth inhibition in experiment [1] is 8.2% and -17.4%; in experiment [2] it was 7.7% and -27.4%; in experiment [3], 1.35% and -34.2%; in experiment [4], -16.9% and -32.7%; in experiment [5], 14.4% and -0.9%; in experiment [6], -23.7% and -1.8%.
Consider `Cc1cccc2ccc(-c3cc4ccccc4s3)nc12`, for which the growth inhibition is -5.95% in experiment [1]; -15.1% in experiment [2]; -3.1% in experiment [3]; -87.6% in experiment [4]; -10.2% in experiment [5]; -21.1% in experiment [6].
`O=CNC1c2ccccc2CCc2ccccc21`: the growth inhibition in experiment [1] was -1.15%; in experiment [2] it was -12.9%; in experiment [3], -11.4%; in experiment [4], -2.45%; in experiment [5] it was -22.6%; in experiment [6] it was -5.85%.
For `O=C(Nc1ccc(Nc2ccc3c(c2)C(=O)c2ccccc2C3=O)c2c1C(=O)c1ccccc1C2=O)c1ccccc1`, the growth inhibition was -35.7% in experiment [1]; -15.2% in experiment [2]; -15.3% in experiment [3]; -36.7% in experiment [4]; -15.2% in experiment [5]; -25.6% in experiment [6].
Regarding `Cc1cc(OC(=O)c2c(-c3c(Cl)cccc3Cl)noc2C)n(-c2ccc(NC(=O)c3c(-c4c(Cl)cccc4Cl)noc3C)cc2)n1`, the growth inhibition in experiment [1] is 36.8%; in experiment [2], 24.8%; in experiment [3], 19.7%; in experiment [4], 13%; in experiment [5], 28.1%; in experiment [6], 25.9%.
On to `C=CCNC1=C(NC(C)=O)C(=O)c2ccccc2C1=O`, for which the growth inhibition was 16.1% in experiment [1]; 0.95% in experiment [2]; 4.8% in experiment [3]; -31.2% in experiment [4]; 28.6% in experiment [5]; 12.4% in experiment [6].
On to `CCCCCCn1ncc2c(N)ncnc21`, for which the growth inhibition was 10.4% in experiment [1]; 6.85% in experiment [2]; -1.3% in experiment [3]; -4% in experiment [4]; 29.8% in experiment [5]; -1.3% in experiment [6].
`CNC(=O)NCCCCC(NC(=O)OCc1ccccc1)C(=O)OCc1ccccc1` (stereo not given): the growth inhibition in experiment [1] is 3.15%; in experiment [2], -14%; in experiment [3], -37.2%; in experiment [4], -3.5%; in experiment [5] it was 1.15%; in experiment [6], -24.1%.
